Gal4-VP16 FLuc = VP16 counterscreen qHTS for inhibitors of ROR gamma transcriptional activity | Drosophila S2 Gal4-VP16 UAS-luciferase, luminescence, 20 h | Potency, µM (doses to about 53.6 µM), inactives show at the top dose activity, negative = inhibition, usual class: inhibitors | 3.5% of 310,000 active;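 also: Gal4-VP16 expression switched on by copper sulfate through the metallothionein promoter; nearly all actives have a fitted effect of over 50% in size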
TDP1 cell CPT = qHTS for Inhibitors of human tyrosyl-DNA phosphodiesterase 1 (TDP1): qHTS in cells in presence of CPT | Potency, µM (doses to about 46.2 µM), without a hit: at the highest dose activity change, negative = growth inhibition, hits mostly inhibitors | chicken DT40 Tdp1-/-;hTDP1 cells + 20 nM CPT, ATP luminescence, 48 h | 12% of 420,000 active | AID 686979, 2013; also: nearly all actives have a fitted effect of over 55% in size
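Chicken DT40 Tdp1-/- cells stably complemented with human TDP1 were seeded at 400 cells/well in medium containing 20 nM camptothecin, exposed to pin-transferred compounds, and grown at 37 °C for at least 48 hr. Viability was read as ATP luminescence.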
DT40 TDP1 no CPT = qHTS for Inhibitors of human tyrosyl-DNA phosphodiesterase 1 (TDP1): qHTS in cells in absence of CPT. DT40 Tdp1-/- hTDP1 cells, no CPT, ATP luminescence, 48 h. Potency, µM (highest dose often 46.2 µM), for inactives: at the top dose activity change, negative = growth inhibition, hits mostly inhibitors. 15% of 420,000 active. AID 686978, 2013; also: nearly all actives have a fitted effect of over 55% in size
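Cells were dispensed at 400 per well, compounds added by pin tool, plates incubated ≥48 hr at 37 °C, then CellTiter-Glo added for 30 min at room temperature before luminescence reading. Line: DT40 Tdp1-/- complemented with hTDP1; camptothecin omitted.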
TDP1 block = qHTS Assay for Inhibitors of Tyrosyl-DNA Phosphodiesterase (TDP1). 0.28% of 350,000 active. Tyrosyl-DNA phosphodiesterase 1 (Homo sapiens), Q9NUW8. Potency, µM (top dose mostly 130 µM), for the others: top-dose activity change, negative = inhibition, hits mostly inhibitors. recombinant TDP1, AlphaScreen DNA substrate cleavage; also: nearly all actives have a fitted effect of over 40% in size
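Here, a 5' biotin and 3' phosphotyrosine-FITC DNA oligonucleotide reports Tdp1 activity: intact substrate bridges AlphaScreen beads, while cleavage leaves a 3' phosphate and drops signal. All incubations at room temperature.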
RORg inh = qHTS for inhibitors of ROR gamma transcriptional activity; AID 2551, 2010; Potency, µM (series often up to 53.6 µM), for inactives: at the highest dose activity change, negative = inhibition, usual class: inhibitors; 5.4% of 310,000 active; Drosophila S2 Gal4-RORgamma UAS-luciferase reporter, 20 h; Nuclear receptor ROR-gamma (Mus musculus), P51450; also: nearly all actives have a fitted effect of over 60% in size
Target sequence (P51450 whole entry, looked up, the tested form may be a part): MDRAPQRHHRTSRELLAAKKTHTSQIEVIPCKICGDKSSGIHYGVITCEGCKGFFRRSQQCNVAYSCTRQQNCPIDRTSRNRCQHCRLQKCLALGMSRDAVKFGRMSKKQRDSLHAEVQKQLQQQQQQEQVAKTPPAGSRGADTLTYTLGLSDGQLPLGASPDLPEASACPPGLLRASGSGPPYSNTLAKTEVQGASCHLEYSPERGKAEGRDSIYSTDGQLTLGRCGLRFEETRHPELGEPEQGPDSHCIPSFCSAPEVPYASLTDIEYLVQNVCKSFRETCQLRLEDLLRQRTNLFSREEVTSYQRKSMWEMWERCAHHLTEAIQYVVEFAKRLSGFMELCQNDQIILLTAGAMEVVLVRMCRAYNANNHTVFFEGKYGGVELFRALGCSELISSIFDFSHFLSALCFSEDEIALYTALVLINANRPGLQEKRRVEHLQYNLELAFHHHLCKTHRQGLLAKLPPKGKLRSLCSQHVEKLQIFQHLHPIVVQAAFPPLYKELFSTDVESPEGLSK
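Schneider cells (Drosophila), stable Gal4 DBD–ROR gamma + UAS-luc; 1 hr cmpd preincubation; Cu2+ induction 700 uM final; 20 hr ambient; luminescence.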
The depositor's hits bear a star; ? = inconclusive; . = no result given; [ ] = dose if it differs, or a comment. Rows were chosen to be rich in hits. Some 19% of all compounds tested hit in one or more screens of this group. Calls follow the shape of the dose curve; as a rule, active = well fitted curve in the direction sought with a large enough effect; inconclusive = small, poorly fitted or top-dose-only effect, or another doubt; inactive = no such curve, though single readings can be large; an effect the other way counts as inactive or inconclusive. % is scaled to controls: 0 for no effect and ±100 for the full control effect; potency is read from the fitted curve at half-maximal effect.

SMILES	Gal4-VP16 FLuc	TDP1 cell CPT	DT40 TDP1 no CPT	TDP1 block	RORg inh
CC(C)C[C@@H](COCc1ccc([N+](=O)[O-])cc1)N1CCN(C(=O)c2ccc(C(F)(F)F)cc2)CCC1=O	.	?	16.4µM*	.	.
COc1ccc(C2=NS(=O)(=O)N(C)C(C(=O)NCc3cccs3)=C2)cc1OC	-4.8%	14.6µM*	?	.	13.2%
N#Cc1ccc[n+](CC(=O)c2ccc(Cl)cc2)c1	.	-10.5%	-19.7%	3.5%	.
CCCCOc1ccc(C(C)NC(=O)c2cccc(Nc3nc4ccccc4n4nnnc34)c2)cc1 (configuration not stated)	.	5.17µM*	5.8µM*	-5.0%	.
COc1ccc(CNC(=O)CCCCCNc2nc(=S)[nH]c3ccccc23)cc1	-3.0%	?	10.3µM*	7.7%	?
CC(=O)c1cccc(NC(=O)c2onc(C)c2Cl)c1	2.1%	13.6%	-13.0%	-1.3%	11.6%
O=C(O)c1ccc(N/N=C/C=C/c2ccc([N+](=O)[O-])o2)cc1	?	8.2µM*	23.1µM*	-14.3%	-3.5%
CCNC(=O)C1(C)CCN(Cc2cccc(C(F)(F)F)c2)C1 (configuration not stated)	.	-26.4%	-26.3%	.	.
CCOC(=O)c1c(-c2ccc(C)o2)csc1N	7.1%	-7.1%	-7.5%	7.1%	-35.8%
Cc1ccc(S(=O)(=O)Nc2ccc(C(=O)N3CCCC3)cc2)cc1	-0.3%	-17.6%	-20.8%	3.1%	20.3%
Cc1ccccc1S(=O)(=O)N1C[C@H]2CON(C)[C@H]2C[C@H]1c1cccc(Br)c1	.	-19.9%	?	.	.
C=CCn1c(=O)[nH]c2cc(C(=O)N3CCN(c4ccc(C(C)=O)cc4)CC3)ccc2c1=O	?	20.6µM*	16.4µM*	-7.9%	1.5%
CCOC(=O)N1CCN(c2c(NCc3ccc(Cl)cc3)c(=O)c2=O)CC1	-7.5%	4.11µM*	5.8µM*	2.0%	-12.7%
CCCc1cc(CN2CCOCC2)c(O)c(CN2CCOCC2)c1O	.	14.6µM*	18.4µM*	.	.
CC(C)N(Cc1nc(-c2ccccc2)no1)C(=O)c1ccc(Cl)cc1	-0.6%	18.4µM*	18.4µM*	5.2%	?
O=C(Nc1nccs1)C1CCN(S(=O)(=O)c2cccs2)CC1	-7.8%	-17.9%	-6.3%	0.0%	25.7%
COc1ccc(-c2nc(S(=O)(=O)c3ccc(C)cc3)c(NCc3ccccc3)o2)cc1	.	?	16.4µM*	.	.
CCCCCCCCCC[n+]1ccc(/C=C/c2c(C)[nH]c3ccccc23)cc1	.	0.562µM*	0.398µM*	.	.
CCOC(=O)N1CCN(S(=O)(=O)c2ccc3c(c2)SC(C)C(=O)N3)CC1 (configuration not stated)	?	13µM*	9.2µM*	2.5%	?
COc1ccc(-c2csc(CCn3nc(C)cc3C)n2)cc1	?	?	?	3.6%	10µM*
N#C/C(=C\c1cn(Cc2ccccc2)c2ccccc12)C(=O)NCc1ccco1	-14.3%	?	?	-1.4%	15.2%
COc1ccc(S(=O)(=O)N2CCC(C)CC2)cc1N(C)S(=O)(=O)c1ccccc1	2.2%	?	?	3.8%	21.7%
CC(c1ccccc1)n1c(N2CCN(C)CC2)nc2c1c(=O)[nH]c(=O)n2C (configuration not stated)	-3.7%	0.6%	-2.2%	.	-2.6%
CC1CCCC(NC(=O)CSC2CCCCC2)C1C (configuration not stated)	?	?	?	0.0%	10.5%
OCCNc1nc2ccccc2n1-c1ccccc1	11.0%	?	-13.4%	7.0%	16.8%
SMILES	Gal4-VP16 FLuc	TDP1 cell CPT	DT40 TDP1 no CPT	TDP1 block	RORg inh
O=C(N/N=C/C(Cl)=C/c1ccccc1)c1ccncc1	11.1%	9.2µM*	20.6µM*	?	-26.6%
COc1ccc(C2CC(=O)c3cnc(NC(=O)c4cccc(OC)c4)nc3C2)cc1 (configuration not stated)	3.5%	?	?	3.9%	0.9%
COc1ccccc1OC(C)C(=O)NNC(=S)NC1CCCC1 (configuration not stated)	-14.2%	-1.7%	7.2%	5.4%	?
CC1CCN(c2nc3ccccc3nc2N2CCC(C)CC2)CC1	16.1%	.	.	0.0%	-1.0%
O=C(CNCc1ccccc1Cl)NCc1ccco1	-1.7%[10 µM]	-7.0%	-27.4%	10.8%	-0.6%
COc1ccc(CCNC(=O)c2ccc(OCc3c(C)noc3C)c(OC)c2)cc1	.	14.2%	-4.0%	0.2%	.
c1ccc(COc2ccc(OCCCCN3CCCCC3)cc2)cc1	-7.2%	29.1µM*	20.6µM*	3.6%	-8.1%
Cc1ccc(C2(C)NC(=O)N(CC(=O)Nc3ccccc3N3CCCCC3)C2=O)cc1 (configuration not stated)	.	?	?	-0.2%	.
O=S(=O)(NCc1nc2cccnc2n1Cc1ccc(F)cc1)c1ccc2c(c1)CCCC2	.	18.4µM*	?	7.7%	.
O=C(NCc1cccc(C(F)(F)F)c1)c1ccc2c(c1)OCO2	.	19.8%	0.0%	0.6%	.
Cc1ccc2nc3c(c(Nc4ccc5c(c4)OCCO5)c2c1)CCC3	?	16.4µM*	18.4µM*	11.3%	-13.4%
Cc1ccc(S(=O)(=O)N2CCN(C(=O)c3cc4c(s3)CCCC4)CC2)cc1	.	?	16.4µM*	0.7%	.
CC(C)N(Cc1ccccc1)C(=O)c1cc2ccc3cccnc3c2[nH]1	.	16.4µM*	18.4µM*	6.3%	.
COc1ccc(-c2csc(Nc3ncccc3C)n2)cc1	6.4%	?	?	-1.2%	?
Cc1c(Cl)cccc1NC(=S)N(Cc1cccnc1)Cc1ccccc1Cl	?	-3.5%	?	3.7%	11.2µM*
O=C(CSc1c2c(nc3cc(Cl)ccc13)CCCC2)N1CCN(c2ccccc2F)CC1	.	10.3µM*	6.51µM*	-1.3%	.
C=CCNC(=O)C1CC(=O)N(c2ccc(OCC(=O)Nc3cccc(OC)c3)cc2)C1 (configuration not stated)	-1.6%	-10.6%	-16.0%	2.2%	29.2%
COc1ccc(CCNC(=O)Cn2c(=O)n(Cc3ccco3)c(=O)c3ccc(Cl)cc32)cc1OC	?	?	23.1µM*	4.8%	-24.3%

Screens from PubChem BioAssay.
